Most compounds without a hit are left out; they make up all but 2.7% or so of the library.
Shn3 inh set2: reduction of Shn3 3'UTR firefly luciferase signal, primary screen, Schnurri-3 inhibitor project, cell-based, Clone20 osteoblasts, set 2. inhibition, % at 12.5 µM. AID 588674, 2011. 360,000 compounds, 0.52% hits. Clone20 osteoblast Shn3 3'UTR firefly luciferase, 24 h;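 active = mean inhibition of at least 75% with every replicate also reaching 75%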;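 note: 0% = median of neutral control wells and 100% = pilot-screen positive control compound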
HIF-2a block: HIF-2a reporter inhibitors, primary screen, luminescence, 786-0 RCC cells; 786-0 RCC cells HIF-2a reporter, luciferase luminescence, overnight; inhibition, % at 18.8 µM; 360,000 compounds, 0.72% hits;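 active = inhibition of the luminescence signal of 40% or more relative to plate controls, in a single-dose primary screen at 18.75 µM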
CF NFkB inh: inhibitors of PAF-induced NF-kB signaling, primary screen, cell-based, GFP fluorescence, uHTS. KKLEB NF-kB-GFP reporter, GFP fluorescence overnight. inhibition, % at 5 µM. 360,000 compounds, 0.86% hits. AID 588850, 2011;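 active = at least 50% inhibition at 5 µM, scaled per plate between neutral and stimulator controls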;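 note: PAF is a Pseudomonas aeruginosa culture filtrate used as stimulus; plate controls were PAF-stimulated DMSO wells for no effect and unstimulated DMSO wells for full effect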
MITF TRPM1 inh: inhibitors of MITF-dependent TRPM1 promoter reporter, primary screen, cell-based, SK-MEL-5, single point, luciferase; SK-MEL-5 TRPM1 promoter luciferase, 24 h; inhibition, % at 12.5 µM; 330,000 compounds, 0.83% hits; AID 488899, 2010;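 active = mean inhibition across replicates of 60% or more, whatever share of single replicates reaches that level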
KKLEB cytotox: cytotoxicity in KKLEB CF airway cells, primary screen, cytotoxicity control for CF NF-kB inhibitor project, cell-based, uHTS, fluorescence assay plates. KKLEB CF airway cells viability, ATPlite luminescence, overnight; hits give low values; cells stimulated with P. aeruginosa culture filtrate. activity change (cytotoxicity), % at 5 µM. 360,000 compounds, 0.36% hits. AID 602141, 2011;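 active = corrected activity change at or below -50% at 5 µM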
Peg3 promoter: Peg3 promoter-driven luciferase inhibitors, primary screen, cell-based, HeLa, luciferase luminescence. HeLa PEG-Prom luciferase reporter, overnight. inhibition, % at 20 µM. 360,000 compounds, 1.7% hits. AID 588405, 2011;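 active = inhibition of at least 50% at 20 µM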
Mdm2-MdmX confirm: retested Mdm2-MdmX interaction blockers, confirmation, cell-based, luminescence, single concentration, set 2; shares compounds with HIF-2a block; SaOS-2 split-luciferase Mdm2/MdmX complementation; AID 504601, 2011; 740 compounds, 99% hits; inhibition, % at 8 µM;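 active = mean inhibition of the luminescence signal across two replicates at or above 26 percent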
Target sequence (O15151 whole entry, looked up): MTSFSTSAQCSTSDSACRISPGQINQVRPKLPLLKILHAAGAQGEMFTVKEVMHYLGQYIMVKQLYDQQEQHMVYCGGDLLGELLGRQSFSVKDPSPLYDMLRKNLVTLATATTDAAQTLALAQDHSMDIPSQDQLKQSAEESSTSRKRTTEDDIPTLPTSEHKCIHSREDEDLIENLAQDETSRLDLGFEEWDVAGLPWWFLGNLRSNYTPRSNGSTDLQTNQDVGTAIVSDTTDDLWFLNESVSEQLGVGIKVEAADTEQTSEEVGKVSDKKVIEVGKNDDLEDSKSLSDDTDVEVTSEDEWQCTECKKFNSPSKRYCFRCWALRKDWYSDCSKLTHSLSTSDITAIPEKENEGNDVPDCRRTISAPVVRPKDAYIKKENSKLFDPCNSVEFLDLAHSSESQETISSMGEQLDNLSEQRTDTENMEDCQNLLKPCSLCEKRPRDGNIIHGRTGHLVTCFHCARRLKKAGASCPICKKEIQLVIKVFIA
Target sequence (Q00987 whole entry, looked up): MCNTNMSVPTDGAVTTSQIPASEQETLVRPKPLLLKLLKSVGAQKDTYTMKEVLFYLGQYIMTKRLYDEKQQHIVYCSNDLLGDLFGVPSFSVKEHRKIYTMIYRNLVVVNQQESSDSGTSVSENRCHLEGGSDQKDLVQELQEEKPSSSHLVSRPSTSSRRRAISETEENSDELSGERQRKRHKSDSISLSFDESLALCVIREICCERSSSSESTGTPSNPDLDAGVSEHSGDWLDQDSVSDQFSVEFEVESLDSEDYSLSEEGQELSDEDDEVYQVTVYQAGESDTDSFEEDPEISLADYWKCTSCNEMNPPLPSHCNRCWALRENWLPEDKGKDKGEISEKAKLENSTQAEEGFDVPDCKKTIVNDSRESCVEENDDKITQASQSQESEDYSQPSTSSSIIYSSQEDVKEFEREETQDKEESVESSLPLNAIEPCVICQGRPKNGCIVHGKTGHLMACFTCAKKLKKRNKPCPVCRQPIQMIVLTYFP
HIF-2a conf: HIF-2a reporter inhibitor retest, confirmation, luminescence, 786-0 RCC cells; 1,800 compounds, 56% hits; inhibition, % at 18.8 µM; shares compounds with HIF-2a block; HIF-2a luciferase reporter luminescence, overnight;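 active = mean inhibition across four replicates of at least 40 percent at the single tested concentration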
HIF-1a cs: HIF-1a luciferase reporter signal reduction – MiaPaCa-2 cells, single concentration, counter-screen for HIF-2a inhibitor project, confirmation | shares compounds with HIF-2a block | MiaPaCa-2 HIF-1a luciferase reporter, desferoxamine, overnight | inhibition, % at 18.8 µM | 1,800 compounds, 72% hits | AID 651589, 2012;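 active = mean inhibition of the reporter signal across four replicates at the single tested dose of 50% or more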
The depositor's hits bear a star; ? = inconclusive; / = no result shown.

SMILES	Shn3 inh set2	HIF-2a block	CF NFkB inh	MITF TRPM1 inh	KKLEB cytotox	Peg3 promoter	others
Cc1ccc(Cn2ccsc2=NC(=O)CCl)cc1	5	18	94*	42	-92*	28	Mdm2-MdmX confirm=103*
CC1CCCC(C)N1CC(O)Cn1c2ccccc2c2ccccc21 (centres undefined)	8	10	7	-2	-4	10
Cc1noc(C)c1NC(=O)N(C)C[C@@H]1Oc2ccc(NC(=O)CCC(F)(F)F)cc2CC(=O)N([C@@H](C)CO)C[C@@H]1C	1	11	0	5	2	-6
O=C(Nc1cc2c3c(c1)CC(=O)N3CCC2)c1ccccc1Br	-3	-43	4	-20	-4	-42
O=C(COc1ccc(S(=O)(=O)N2CCOCC2)cc1)N1CCc2ccccc2C1	12	20	4	1	-4	-2
NC(COCc1ccccc1)c1csc(Nc2ccc(S(N)(=O)=O)cc2)n1 (centres undefined)	-8	13	12	/	0	4
C=CCSc1nc2ccccc2n1C(=O)/C=C/c1cc(OC)c(OC)c(OC)c1	97*	83*	91*	87*	-14	98*	HIF-2a conf=88*;HIF-1a cs=106*
CCc1ccc(S(=O)(=O)ON2C(=O)c3ccccc3C2=O)cc1	46	46*	3	11	10	51*	HIF-2a conf=51*;HIF-1a cs=-4
CCOc1ccccc1/C=N/NC(=O)c1c(C)nc2ccc(Br)cn12	19	13	22	-8	6	-1
COc1ccc(Cl)cc1S(=O)(=O)N1CCC(C(=O)NCc2ccccn2)CC1	14	12	6	3	6	13
O=C(O)Cn1cc(/C=C/[N+](=O)[O-])c2ccccc21	8	13	5	3	11	4
Cc1[nH]c(C)c2c(=O)n(Cc3ccc(Cl)cc3)ncc12	4	17	-2	-8	-4	8
CC1CCN(c2nc(/C=C/c3ccccc3)nc3ccccc23)CC1	-6	-76	-13	13	2	-53
CCOc1ccc(-c2c(C(=O)N/N=C/c3ccc(O)cc3)nnn2-c2nonc2N)cc1	6	7	1	5	21	4
Cn1nnnc1Sc1ncnc2scc(-c3ccccc3Br)c12	-4	49*	50	58	-19	79*	HIF-2a conf=25;HIF-1a cs=75*
CCN(CC)C(=O)COc1ccc(/C(C)=N/NC(=O)c2ccccc2-n2cccc2)cc1	-3	10	5	-3	-3	11
CC(C)N1CCc2c(sc(NC(=O)c3ccc([N+](=O)[O-])o3)c2C(N)=O)C1	-62	90*	79*	94*	9	104*	HIF-2a conf=79*;HIF-1a cs=103*
O=C(CNc1ccc2ccccc2c1)N/N=C/c1ccc([N+](=O)[O-])o1	6	-5	-2	59	-11	-20
Cc1cc(C(=O)C(C(c2ccccc2)N2CCOCC2)N2CCOCC2)ccc1Cl (centres undefined)	7	-53	8	-30	-5	-6
Cn1nnnc1Sc1ncnc2scc(-c3cccc(C(F)(F)F)c3)c12	23	84*	71*	75*	-52*	95*	Mdm2-MdmX confirm=103*;HIF-2a conf=91*;HIF-1a cs=99*
COc1ccc(C[C@H](N)C(=O)N[C@H]2[C@@H](O)[C@H](n3cnc4c(N(C)C)ncnc43)O[C@@H]2CO)cc1	5	95*	-18	109*	7	102*	Mdm2-MdmX confirm=103*;HIF-2a conf=95*;HIF-1a cs=105*
CC(=O)c1sc(NC(=O)C2CC(=O)N(Cc3ccccc3)C2)nc1-c1ccccc1 (centres undefined)	7	41*	-3	-6	-13	4	HIF-2a conf=9;HIF-1a cs=29
Cc1ccc(N2CC(C(=O)Nc3cccnc3)CC2=O)cc1C (centres undefined)	0	8	-7	-7	2	-19
COc1ccc([N+](=O)[O-])c(S(=O)(=O)c2ccccc2)n1	54	82*	85*	/	-55*	111*	Mdm2-MdmX confirm=103*;HIF-2a conf=88*;HIF-1a cs=84*
CCOC(=O)COc1ccc(S(=O)(=O)N2CCN(c3ccccc3)CC2)cc1	8	67*	9	-19	-8	6	HIF-2a conf=19;HIF-1a cs=0
SMILES	Shn3 inh set2	HIF-2a block	CF NFkB inh	MITF TRPM1 inh	KKLEB cytotox	Peg3 promoter	others
Cc1ccccc1C(=O)N1CCN(c2ccc(NC(=O)c3ccc4c(c3)OCCO4)cc2)CC1	86*	60*	38	70*	3	25	HIF-2a conf=14;HIF-1a cs=72*
O=C([C@H](Cc1ccccc1)N1C(=O)c2ccccc2C1=O)N1CCOCC1	5	1	6	2	2	14
CCOC(=O)C(C)(C)N(Cc1ccc(C)cc1)S(=O)(=O)c1ccc(Cl)c([N+](=O)[O-])c1	4	61*	-2	91*	6	105*	HIF-2a conf=23;HIF-1a cs=105*
O=C(Nc1ccc(N2CCN(C(=O)c3cccs3)CC2)cc1)c1ccco1	9	-28	4	7	8	-23
O=C(NCc1cccc(Cl)c1)c1cc(COc2ccc3ncccc3c2)on1	?	-4	14	16	-10	0
CCc1c(O)nc(SCC(=O)Nc2ccc(Cl)cc2)n(-c2ccccc2)c1=O	-24	-43	0	/	-8	-36
O=C1CCCC[C@@H](O)[C@H](O)C[C@H](c2ccccc2)O1	/	6	/	/	/	/
Cc1ccc(NC2CCCN(C(=O)c3ccoc3)C2)cc1C (centres undefined)	-8	-23	-24	5	9	-9
CCOC(=O)c1ccc(NC(=O)c2ccccc2)cc1	-116	-297	-4	-107	4	-288
Cc1ccc(C2=NN(C(=O)CCl)C(c3ccco3)C2)o1 (centres undefined)	-8	11	27	59	-17	69*	Mdm2-MdmX confirm=103*

Screening results as filed in PubChem.
